According to PubChem BioAssay (NCI):
This is part of a sample that, as a whole, favours compounds with a hit. Of some 83,000 tested, about 20% had one in any assay.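 A percent growth of 40 corresponds to 60% growth inhibition; 0 means no net growth; -100 means all cells died. Active threshold: below 10.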 The source made the active and inactive calls.

Assays:
Test in all cases: NCI-60 one-dose screen, 48 h (100 = growth as untreated, 0 = no growth, -100 = all killed)
Details in all cases: 10 µM unless noted
[1] = test system: T-47D breast
[2] = test system: BT-549 breast
[3] = test system: MDA-MB-435 melanoma
[4] = test system: SW-620 colon
[5] = test system: MCF7 breast
[6] = test system: HCT-116 colon
[7] = test system: HCC-2998 colon
[8] = test system: KM12 colon

Measured: growth

COc1cc2c3c(n(CCCCNCCCn4c5c(c6cc(OC)c(OC)cc6c4=O)C(=O)c4cc6c(cc4-5)OCO6)c(=O)c2cc1OC)-c1cc2c(cc1C3=O)OCO2
inactive: [1] 88.7% | [2] 106% | [3] 105% | [4] 95.2% | [5] 93.6% | [6] 93.9% | [7] 105% | [8] 93.8%

COc1cc(-c2nc(NC(C)=O)sc2-c2ccnc(NCCNS(=O)(=O)c3ccccc3)n2)ccc1Cl
active: [2] -8.24% | [3] -62.3%
inactive: [1] 41.8% | [4] 33.3% | [5] 14.1% | [6] 12.2% | [7] 73.2% | [8] 25.6%

N#CCC1=NC(c2cccs2)=Nc2ccccc2S1
inactive: [1] 69.7% | [2] 86.6% | [3] 105% | [4] 97.8% | [5] 96.8% | [6] 80.8% | [7] 92.5% | [8] 94.9%

O=C(CSc1nc2ccc([N+](=O)[O-])cc2[nH]1)Nc1ccc(Br)cc1
active: [1] 8.75%
inactive: [2] 50.4% | [3] 46.5% | [4] 74.5% | [5] 64.5% | [6] 28.2% | [7] 79.6% | [8] 56.2%

Cc1ccc(C)n1/C=C/n1c(C)ccc1C
inactive: [1] 90.5% | [2] 91% | [3] 91.9% | [4] 110% | [5] 106% | [6] 104% | [7] 95% | [8] 109%

COc1cc(/C=C2\CN(S(=O)(=O)c3ccc(C)cc3)C/C(=C\c3cc(CN4CCCCC4)c(O)c(OC)c3)C2=O)cc(CN2CCCCC2)c1O
active: [2] -49% | [3] -82.6% | [4] -77.5% | [5] -74.4% | [6] -70.6% | [7] -87.2% | [8] -85.2%
inactive: [1] 33.8%

O=C(N=Nc1c(O)[nH]c2ccccc12)Nc1ccc(Cl)cc1
inactive: [1] 87.2% | [2] 103% | [3] 95.5% | [4] 90.3% | [5] 76.3% | [6] 94.4% | [7] 99% | [8] 81.1%

CC1(C)CC[C@]2(C(=O)O)CC[C@]3(C)C(=CC[C@@H]4[C@@]5(C)C[C@@H](Cc6cn([C@@H]7O[C@H](CO)[C@@H](O)[C@H](O)[C@H]7O)nn6)[C@H](O)C(C)(C)[C@@H]5CC[C@]43C)[C@@H]2C1
inactive: [1] 94.2% | [2] 101% | [3] 104% | [4] 102% | [5] 91.4% | [6] 96.4% | [7] 104% | [8] 104%

C=CCOC(=O)C1=C(C)NC(=O)NC1c1c(Cl)n(C)c2ccccc12 (stereo not given)
inactive: [1] 92.5% | [2] 99.1% | [3] 103% | [4] 98.6% | [5] 94.8% | [6] 93.4% | [7] 104% | [8] 102%

O=C(/C=C/C12c3ccccc3C(c3ccccc31)C1C(=O)NC(=O)C12)c1ccccn1 (stereo not given)
inactive: [2] 11% | [5] 10.4% | [7] 16.5%
active: [1] 9.45% | [3] -23.7% | [4] -1.62% | [6] -65% | [8] 1.06%

Clc1nccc2c(-c3csc(-c4c[nH]c5ccccc45)n3)c[nH]c12
inactive: [1] 37% | [2] 65.7% | [3] 53.9% | [5] 49.6% | [6] 39.7% | [7] 63.7% | [8] 47.5%
active: [4] 7.87%

Cc1[nH]c(C(=O)Nc2ccc(C(N)=O)cc2NC(C)C)c(Cl)c1Cl
inactive: [1] 82.6% | [2] 93% | [3] 101% | [4] 96.1% | [5] 92% | [6] 81% | [8] 98.9%

CC1=C(C(=O)n2c3ccccc3c3ccccc32)C(c2cccc([N+](=O)[O-])c2)C(C(=O)n2c3ccccc3c3ccccc32)=C(C)N1
inactive: [1] 80.5% | [2] 102% | [3] 117% | [4] 100% | [5] 94.8% | [6] 91.8% | [8] 94.8%

COc1ccc(Nc2ncccc2NC(=O)c2cn(Cc3cccc(Oc4ccccc4)c3)nn2)cc1OC
active: [3] 4.74%
inactive: [1] 49.2% | [2] 73% | [4] 73% | [5] 48.5% | [6] 80.7% | [8] 57.6%

COc1cccc(/C=C/C(=O)c2cc3c(N)c(C(=O)Nc4ccccc4C)sc3nc2C)c1
active: [3] -26.3% | [4] 1.68% | [5] 7.39%
inactive: [1] 56.2% | [2] 37.8% | [6] 41.8% | [8] 27.4%

NC(=O)c1ccc(NC(=O)c2oc3ccccc3c2-c2cnn(-c3ccccc3)c2)cc1
inactive: [1] 49.8% [50 µM] | [2] 22.2% [50 µM] | [3] 37.7% [50 µM] | [4] 12.8% [50 µM] | [7] 28.7% [50 µM] | [8] 34.1% [50 µM]
active: [5] -1.73% [50 µM] | [6] 9.74% [50 µM]

O=C1CCCc2nc3sc4c(=O)n(-c5ccccc5Cl)nnc4c3cc21
inactive: [1] 83.8% | [2] 102% | [3] 102% | [4] 102% | [5] 90.4% | [6] 96% | [8] 107%

COP(=O)(OC)c1nnn(-c2cccc([N+](=O)[O-])c2)c1C
inactive: [1] 99.4% | [2] 105% | [3] 108% | [4] 100% | [5] 97.9% | [6] 105% | [7] 110% | [8] 105%

O=C(NCc1ccc2c(c1)OCO2)NCC1CCCC(CNC(=O)NCc2ccc3c(c2)OCO3)C1 (stereo not given)
inactive: [1] 86.7% | [2] 96.3% | [3] 95.9% | [4] 98% | [5] 101% | [6] 101% | [7] 102% | [8] 105%

CCOC(=O)C1=C(c2ccccc2)N=c2s/c(=C/c3ccc(Br)cc3)c(=O)n2C1c1ccc(O)cc1 (stereo not given)
inactive: [1] 69.7% | [2] 95.3% | [3] 96% | [4] 94.6% | [5] 77.1% | [6] 82.3% | [7] 105% | [8] 84.4%

CCN(CC)c1ccc(/C=N\NC(=O)c2cccc(Nc3ccnc(C(F)(F)F)c3)c2)c(O)c1
inactive: [1] 15.1% | [2] 28.8% | [3] 15.4% | [4] 35.4% | [5] 16.1% | [6] 26.5% | [8] 23%

COc1cccc(/C=C2\COc3ccc(O)cc3C2=O)c1
active: [5] 4.96%
inactive: [1] 47.5% | [2] 78% | [3] 52.8% | [4] 18.1% | [6] 32.8% | [8] 43.7%

CCOC(=O)c1ccc2c(c1)c1c(C)c3ccncc3c(C)c1n2C
active: [1] -3.13% | [3] 3.03% | [4] 0.329% | [5] 1.8% | [6] 0.263% | [8] 0.78%
inactive: [2] 21.1%

CC(C)(C)C(=O)/C=C/c1ccc([N+](=O)[O-])cc1
active: [5] 8.67%
inactive: [1] 65.8% | [2] 78.5% | [3] 47.1% | [4] 20% | [6] 42.2% | [8] 31.9%

Cc1cc(C)c(-c2c(O)c(Br)c(-c3c(C)cc(C)c(Br)c3C)c(O)c2Br)c(C)c1Br
inactive: [2] 22.2% | [3] 13.1% | [8] 12.2%
active: [1] -19.4% | [4] 3.38% | [5] 6.48% | [6] 9.25%

COc1ccc(C2=Nc3c(N)ncnc3NC(c3cccc(Nc4ccnc5cc(C(F)(F)F)ccc45)c3)C2)cc1 (stereo not given)
inactive: [1] 62% | [2] 80.7% | [3] 19.1% | [4] 62.3% | [5] 30.1% | [6] 40% | [8] 47.1%

O=C1OCC2=C1C(c1cccc(C(F)(F)F)c1)c1cc3c(cc1N2CCO)OCO3 (stereo not given)
inactive: [1] 28% | [2] 55% | [4] 23.3% | [5] 20.9% | [6] 21.4% | [7] 69.9% | [8] 24.9%
active: [3] -44.1%

CC[C@]12C=CCN3CC[C@@]4(c5ccc(OC)cc5N(C)[C@H]4[C@@](O)(C(=O)OC)[C@@H]1OC(=O)CCCN1CCOCC1)[C@@H]32
inactive: [1] 106% | [2] 105% | [3] 100% | [4] 105% | [5] 103% | [6] 101% | [8] 107%

O=C(c1ccc(F)c(Cl)c1)N1c2ccccc2Sc2ccccc21
active: [3] 8.14%
inactive: [1] 61% | [2] 57.6% | [4] 33.9% | [5] 51.2% | [6] 31.4% | [8] 39.6%

CCCCNC1=C(OCC)C(=O)c2ccccc2C1=O
inactive: [1] 89.6% | [2] 76.5% | [3] 96.8% | [4] 104% | [5] 76.3% | [6] 80.3% | [8] 93.7%

CC(C)(CO)N(CCO)CCO
inactive: [1] 112% | [2] 101% | [3] 108% | [4] 111% | [5] 100% | [6] 106% | [8] 106%

O=C1NC(=O)c2c1c1c3ccccc3[nH]c1c1oc3cc(Br)ccc3c21
inactive: [1] 28.1% | [2] 81.3% | [3] 76.6% | [4] 51.5% | [5] 36.2% | [6] 65.1% | [8] 64.4%
